Some test systems named below: RPMI-8226 leukemia; OVCAR-8 ovarian; OVCAR-5 ovarian; OVCAR-4 ovarian; IGROV1 ovarian; OVCAR-3 ovarian; HS 578T breast; NCI/ADR-RES ovarian; T-47D breast.
What all share (assay): NCI-60 one-dose screen, 48 h (100 = growth as untreated, 0 = no growth, -100 = all killed)
Holding throughout (settings): 10 µM unless noted

This is part of a sample that, as a whole, favours compounds with a hit. Of some 83,000 tested, about 20% had one in any assay.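 Compound tested at a single concentration for 48 hours in 96-well plates; a percent growth value below 10 was scored as active.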 Unmarked numbers belong to inactive results. Activity calls are given as the source filed them.

The source of these data is PubChem BioAssay (NCI).

As to `CCCN1CCN(c2ccc3nc(-c4ccc5nc(-c6cc(OC)ccc6OC)[nH]c5c4)[nH]c3c2)CC1`, the growth was -17% (active) in the test on RPMI-8226 leukemia; 106% in the test on OVCAR-8 ovarian; 113% in the test on OVCAR-5 ovarian; 81.1% in the test with OVCAR-4 ovarian; 103% in the test with IGROV1 ovarian; 122% in the test with OVCAR-3 ovarian. Moreover, the growth in the test with HS 578T breast and in the test with NCI/ADR-RES ovarian was 111% each time.
As for `COc1cc2nc(NC3CCC3)nc(NC3CCN(C(C)C)CC3)c2cc1OC`, the growth in the test with RPMI-8226 leukemia is -7.43% (active); with OVCAR-8 ovarian, 58.2%; in the test on OVCAR-5 ovarian it was 97.2%; in the test on OVCAR-4 ovarian, 62.5%; in the test on IGROV1 ovarian it was 75.1%; in the test on OVCAR-3 ovarian, 85.7%. Further, the growth in the test on HS 578T breast was 66.2%; in the test on NCI/ADR-RES ovarian, 96.9%; with T-47D breast, -7.17% (active).
Turning to `COC(=O)c1c2c(c(C)[n+]([O-])c1C)C(=O)C(NCc1ccc(Br)cc1)=CC2=O`, the growth in the test with RPMI-8226 leukemia is 47.6%; with OVCAR-8 ovarian it was 4.52% (active); in the test on OVCAR-5 ovarian it was 69.1%; in the test with OVCAR-4 ovarian, -27% (active); in the test with IGROV1 ovarian, 5.51% (active); with OVCAR-3 ovarian, -21.5% (active). Further, the growth was 82.4% with HS 578T breast, -3.23% (active) in the test with NCI/ADR-RES ovarian and 20.5% in the test on T-47D breast.
With `OCCNc1nc(Nc2ccc(C3=NN(c4cc(Cl)cc(Cl)c4)C(c4ccc(C(F)(F)F)cc4)C3)cc2)nc(N2CCOCC2)n1` (stereo not drawn), the growth with RPMI-8226 leukemia was 71.7%; with OVCAR-8 ovarian, 68.1%; with OVCAR-5 ovarian it was 95.3%; in the test on OVCAR-4 ovarian it was 64%; in the test on IGROV1 ovarian it was 93%; in the test with OVCAR-3 ovarian, 86.1%. In addition, the growth with HS 578T breast is 62.8%; in the test with NCI/ADR-RES ovarian, 68.3%; with T-47D breast, 64.1%.
As to `Cn1c(/C=C(\C#N)c2ccccc2)nc2c(N3CCOCC3)nc(Cl)nc21`, the growth in the test on RPMI-8226 leukemia was -24.3% (active); in the test with OVCAR-8 ovarian it was 8.78% (active); in the test with OVCAR-5 ovarian, -50.1% (active); with OVCAR-4 ovarian, -58.4% (active); in the test with IGROV1 ovarian, -61.7% (active); in the test on OVCAR-3 ovarian it was -91.8% (active). In addition, the figures for the growth in the test on HS 578T breast, in the test on NCI/ADR-RES ovarian and in the test on T-47D breast were -20% (active), 3.17% (active) and -37.8% (active), respectively.
Turning to `O=C(/C=C/c1ccc(C(F)(F)F)cc1)c1ccc(Nc2nc(NCCO)nc(N3CCOCC3)n2)cc1`, the growth was 2.35% (active) in the test with RPMI-8226 leukemia; 28.5% with OVCAR-8 ovarian; 68.6% in the test on OVCAR-5 ovarian; 22.8% with OVCAR-4 ovarian; 25.4% in the test on IGROV1 ovarian; -31.9% (active) with OVCAR-3 ovarian. Besides, the growth is 78.1% in the test on HS 578T breast, 74.7% in the test with NCI/ADR-RES ovarian and 32.7% in the test on T-47D breast.
As to `Cc1ccccc1CNC(=O)C1CN(c2ccc(Cl)cc2)N(c2ccc(Cl)cc2)C1=O` (stereo not drawn), the growth in the test with RPMI-8226 leukemia was 65%; with OVCAR-8 ovarian, 87.9%; in the test on OVCAR-5 ovarian it was 91.8%; in the test on OVCAR-4 ovarian, 84.1%; with IGROV1 ovarian it was 89.7%; in the test with OVCAR-3 ovarian, 81.1%. For the same molecule, the results for the growth with HS 578T breast, in the test with NCI/ADR-RES ovarian and in the test on T-47D breast were 85.5%, 84.3% and 71.6%, respectively.
For the molecule `O=c1c2cc(F)ccc2sc2c(Nc3ccncc3)nc3ccccc3c12`, the growth with RPMI-8226 leukemia is -31.4% (active); with OVCAR-8 ovarian it was -18% (active); in the test on OVCAR-5 ovarian, -2.06% (active); in the test on OVCAR-4 ovarian, -67.5% (active); in the test on IGROV1 ovarian it was 70.7%; in the test with OVCAR-3 ovarian, 36.5%. Further, the growth with HS 578T breast is 75.3%; with NCI/ADR-RES ovarian it was -9.24% (active).
Regarding `COC(=O)c1ccc(NC(=O)CSc2nc3ccccc3c(=O)n2-c2ccccc2)cc1`, the growth in the test on RPMI-8226 leukemia is 89.4%; in the test on OVCAR-8 ovarian, 101%; in the test on OVCAR-5 ovarian, 94.7%; in the test on OVCAR-4 ovarian it was 90.6%; in the test with IGROV1 ovarian, 90.9%; in the test on OVCAR-3 ovarian, 92.6%. The growth with HS 578T breast was 101%; in the test with NCI/ADR-RES ovarian, 104%; with T-47D breast, 92.1%.
`CCCCN1CCN(c2ccc3nc(-c4ccc5nc(-c6ccc(OC)c(OC)c6)[nH]c5c4)[nH]c3c2)CC1`: the growth in the test with RPMI-8226 leukemia is -19% (active); in the test on OVCAR-8 ovarian, 3.24% (active); in the test with OVCAR-5 ovarian, 13.7%; in the test with OVCAR-4 ovarian, -46.1% (active); in the test with IGROV1 ovarian, -13.2% (active); in the test with OVCAR-3 ovarian, -46.8% (active). The growth in the test with HS 578T breast is -18.7% (active); with NCI/ADR-RES ovarian it was 91%.
`C=C1C(=O)O[C@H]2[C@H]1CC/C(COC(=O)/C=C\C(=O)O)=C\CC[C@@]1(C)O[C@@H]21`: the growth with RPMI-8226 leukemia is 114%; with OVCAR-8 ovarian, 101%; with OVCAR-5 ovarian, 93.8%; with OVCAR-4 ovarian it was 113%; with IGROV1 ovarian, 107%; with OVCAR-3 ovarian, 113%. For the same molecule, the growth in the test on HS 578T breast was 103%; in the test with NCI/ADR-RES ovarian it was 101%; in the test on T-47D breast, 100%.
Consider `O=C(c1nc2ccccc2[nH]1)C1C(c2ccc(F)cc2)C2CC3CCCCC3N2[C@@]12C(=O)Nc1ccc(Cl)cc12` (stereo partly drawn), for which the growth with RPMI-8226 leukemia is 13.9%; in the test with OVCAR-8 ovarian, 61.2%; in the test on OVCAR-5 ovarian it was 61.8%; in the test with OVCAR-4 ovarian, 31.5%; with IGROV1 ovarian it was 42.8%; in the test on OVCAR-3 ovarian it was 50.1%. The growth is 69.2% in the test with HS 578T breast, 51% in the test on NCI/ADR-RES ovarian and 37.4% in the test with T-47D breast.
As to `CCN1C(=O)N(c2ccccc2)C2Nn3c(s/c(=C4\C(=O)N(C(C)C)c5ccccc54)c3=O)=NC21` (stereo not drawn), the growth in the test with RPMI-8226 leukemia was 97.7%; with OVCAR-8 ovarian it was 103%; in the test with OVCAR-5 ovarian, 102%; in the test on OVCAR-4 ovarian it was 105%; in the test on IGROV1 ovarian it was 99.6%; in the test on OVCAR-3 ovarian it was 117%. Moreover, the growth in the test with HS 578T breast was 99.7%; in the test on NCI/ADR-RES ovarian, 109%; in the test with T-47D breast, 102%.
As to `NCCOc1ncccc1/C=C1\c2ccccc2-c2ccc([N+](=O)[O-])cc21`, the growth with RPMI-8226 leukemia is -21.5% (active); in the test on OVCAR-8 ovarian it was -13% (active); in the test on OVCAR-5 ovarian it was -72.8% (active); in the test with OVCAR-4 ovarian, -69.2% (active); in the test with IGROV1 ovarian, -80.2% (active); in the test with OVCAR-3 ovarian, -77.7% (active). Besides, the growth with HS 578T breast was -5.23% (active); in the test on NCI/ADR-RES ovarian it was -45.4% (active); in the test on T-47D breast, -30.4% (active).
